The campaign covered roughly 29,000 compounds. Fewer than 10 were called active. Not all results are given here. Values without a mark were called inactive. No rule for the calls is given here.

The assay can be described thus: activators reversing PD-1 mediated T-cell inhibition, primary screen, luminescence, primary human CD4 T cells, PD-L1 beads (AID 2316).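 Also: 0% = median vehicle wells and 100% = positive control.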 As to conditions: CellTiter-Glo 96 h, stronger effect = higher value. (In general: In ATP-based viability assays light output follows the ATP content of the culture.)
Consider `Cc1noc(C)c1S(=O)(=O)N(C)C[C@@H]1Oc2c(NS(=O)(=O)c3cn(C)cn3)cccc2C(=O)N([C@H](C)CO)C[C@@H]1C`, for which the activation is 1.65%.

For `O=c1c2ccccc2nc(SCc2ccc(F)cc2)n1-c1ccccc1`, the activation is -10.1%.

With `COC(=O)c1ccc(C(=O)OC)c(NC(=O)COc2ccc(C)cc2)c1`, the activation was -5.39%.

With `O=C(Nc1ccc(C23CC4CC(CC(C4)C2)C3)cc1)c1cccs1`, the activation is 0.396%.

For the molecule `C/C=C1\C2C=C(C)CC1(N)c1ccc(=O)[nH]c1C2` (configuration not stated), the activation is 0.91%.

Consider `COc1cccc2cc(C(=O)Nc3sc4c(c3C(N)=O)CCCCC4)c(=O)oc12`, for which the activation was 3.77%.

As to `COc1ccc(S(=O)(=O)Nc2ccc3c(c2)C(=O)N([C@H](C)CO)C[C@@H](C)[C@H](CN(C)S(=O)(=O)c2ccc(C)cc2)O3)cc1`, the activation is 0.261%.

On to `COc1ccc(Oc2ccc(NC(=O)CCC(=O)O)cc2)cc1`, for which the activation is 0.302%.

In the case of `C[C@@H]1CN([C@H](C)CO)C(=O)Cc2cc(NC(=O)Cc3ccccc3)ccc2O[C@@H]1CN(C)Cc1ccccc1`, the activation is 1.25%.

As for `O=C(CN1CCOCC1)Nc1sc2c(c1C(=O)Nc1ccc(Br)cc1)CCC2`, the activation is -2.1%.

`C[C@@H]1CN([C@@H](C)CO)C(=O)c2cc(NS(=O)(=O)c3ccc(Cl)cc3)ccc2O[C@H]1CN(C)S(=O)(=O)c1cn(C)cn1`: the activation was -1.79%.

Take `COc1cc(C=Nc2ccc(Cl)cc2)ccc1OC(=O)/C=C/c1cccs1`: the activation is -0.177%.

In the case of `CCO/C([O-])=N\c1c[n+](N2CCOCC2)no1`, the activation is 0.71%.

`C[C@@H]1CN([C@H](C)CO)C(=O)c2cc(NC(=O)Cc3ccccc3)ccc2O[C@@H]1CN(C)CC1CCCCC1`: the activation is -0.76%.

Consider `C[C@@H]1CCCCO[C@@H](CN(C)C(=O)NC2CCCCC2)[C@@H](C)CN([C@H](C)CO)C(=O)c2cc(NC(=O)CCCCCC(=O)Nc3ccccc3N)ccc2O1`, for which the activation is 0.709%.

In the case of `Cc1ccc(-n2c(C)nc3sc4c(c3c2=O)CCC4)cc1`, the activation is -4.12%.

Take `CC(=O)c1cccc(NC(=O)CN(c2ccc(F)c(Cl)c2)S(C)(=O)=O)c1`: the activation is 2.89%.

In the case of `C[C@@H]1CN([C@H](C)CO)C(=O)Cc2cc(NC(=O)C3CCCCC3)ccc2O[C@@H]1CN(C)Cc1ccc(C(F)(F)F)cc1`, the activation is -3.12%.

For `CC1=Nn2c(Cn3nnc4ccccc43)nnc2SC1`, the activation was 0.665%.

For `CC(=O)c1cccc(NC(=O)CN(C2CCCCC2)S(=O)(=O)c2ccccc2)c1`, the activation was -2.41%.

On to `CC(C)NC(=O)Nc1ccc2c(c1)C(=O)N([C@@H](C)CO)C[C@H](C)[C@@H](CN(C)C)O2`, for which the activation was 0.0718%.

With `CCCOC(=O)C1=C(C)N(CC)C(=O)NC1c1ccccc1Cl` (configuration not stated), the activation is -0.396%.

Values taken from PubChem BioAssay AID2316 (Broad Institute, 2010).
